As a reminder, the AC50 is the midpoint of the concentration-response curve, whichever way the signal moves.

Data on 17 compounds can be found in PubChem BioAssay (EPA / NIEHS).

Calls of active or inactive are those of the source. The calls were made as follows: active = hit-call score of the fitted dose curve at least 0.9, where 1 is the maximum; inactive = score below 0.9.

Assay [1] deals with Transcription factor E2F1 (Homo sapiens) (UniProt Q01094). Nature of the assay: ATG_E2F_CIS: Attagene CIS-FACTORIAL HepG2 Assay for human E2F Transcription Factor 1 (AID 2282935). The settings on record: HepG2 Attagene cis-reporter, E2F reporter RNA transcripts; actives raise or lower the signal. In outline:
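In this cis-factorial format, endogenous factor activity drives transfected reporters in HepG2; transcripts collected at 24 h are quantified by fluorescence after RT-PCR and capillary separation.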

Assay [2] is described as follows: ATG_E_Box_CIS: Attagene CIS-FACTORIAL HepG2 Assay for human Enhancer Box (E-box) (AID 2282936). The settings on record: HepG2 E-box cis-reporter transcription, actives raise or lower the signal. In outline: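 Measured 24 h post-dosing in HepG2 cells transfected with multiple cis-regulated reporter units, signal being reporter mRNA induction detected by fluorescent RT-PCR with capillary electrophoresis; gain or loss fitted against DMSO.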

Assay [3] can be described thus: ATG_M_61_CIS: Attagene CIS-FACTORIAL HepG2 Assay for M61 Transcription Factor (Internal Marker) (AID 2282937). The settings on record: HepG2 Attagene CIS-FACTORIAL M61 internal marker reporter; actives raise or lower the signal. The essentials:
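Multiplexed reporter mRNA assay, HepG2 human hepatoma cells, 24 h treatment. Signal: FAM-labelled, HpaI-digested RT-PCR fragments by CE. Fit: bidirectional, baseline DMSO.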

Assay [4] in a line: ATG_EGR_CIS: Attagene CIS-FACTORIAL HepG2 Assay for human Early Growth Response 1 (EGR1) (AID 2282938). The settings on record: HepG2 Attagene CIS-FACTORIAL EGR reporter mRNA; actives raise or lower the signal. The essentials: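 Multiplexed cis-reporter system in human hepatoma HepG2 cells, transiently transfected. Cells are dosed for 24 h; reporter transcripts are amplified, fluorescently tagged and sized by capillary electrophoresis, with DMSO as negative control.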

The nature of assay [5]: ATG_M_19_CIS: Attagene CIS-FACTORIAL HepG2 Assay for M19 Transcription Factor (Internal Marker) (AID 2282939). The settings on record: HepG2 Attagene CIS-FACTORIAL M19 internal marker reporter; actives raise or lower the signal. In outline: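 Signals come from fluorescence of labelled reporter-specific PCR fragments resolved by capillary electrophoresis, following 24 h treatment of HepG2 cells transfected with cis-promoter reporter units; activity was fitted in both directions relative to DMSO.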

The nature of assay [6]: ATG_ERE_CIS: Attagene CIS-FACTORIAL HepG2 Assay for Estrogen Response Element (ERE) (AID 2282940). The settings on record: HepG2 ERE cis-reporter, Attagene RNA transcript; actives raise or lower the signal. The essentials:
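Fluorescence of capillary-separated, FAM-labelled reporter cDNA fragments indicates reporter mRNA levels in HepG2 cells exposed to chemicals for 24 h. Transient transfection with cis-regulated units; data fitted in both directions against DMSO.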

Assay [7] can be described thus: ATG_Ets_CIS: Attagene CIS-FACTORIAL HepG2 Assay for human Erythroblast Transformation Specific (ETS) (AID 2282941). The settings on record: HepG2 ETS cis-reporter transcription, actives raise or lower the signal. In outline: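 Endogenous transcription factor activity read as reporter mRNA via RT-PCR and capillary electrophoresis, with gain or loss fitted bidirectionally against DMSO. Human HepG2 liver cells, transiently transfected CIS reporter constructs, 24 h exposure.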

In assay [8] the target is Hepatocyte nuclear factor 3-beta (Homo sapiens) (UniProt Q9Y261). Description: ATG_FoxA2_CIS: Attagene CIS-FACTORIAL HepG2 Assay for human Forkhead box A2 (FOXA2) (AID 2282942). The settings on record: HepG2 cis-reporter transcription factor activity, 24 h; actives raise or lower the signal. In outline:
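Multiplexed cis-element reporter assay in transiently transfected HepG2. Twenty-four hours post-dosing, RNA was reverse-transcribed, amplified, FAM-labelled, HpaI-digested and separated by CE. Activity gain or loss relative to DMSO.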

Assay [9] is described as follows: ATG_FoxO_CIS: Attagene CIS-FACTORIAL HepG2 Assay for human Forkhead box O (FoxO) (AID 2282943). The settings on record: HepG2 Attagene cis-reporter, FoxO element, mRNA; actives raise or lower the signal. The essentials: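 Values reflect reporter mRNA induction or loss in HepG2 cells 24 h post-dosing, fitted bidirectionally with DMSO as negative control and baseline. Detection used RT-PCR and fluorescence capillary electrophoresis.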

Assay [10] can be described thus: ATG_GATA_CIS: Attagene CIS-FACTORIAL HepG2 Assay for human GATA Binding Protein (AID 2282944). The settings on record: HepG2 GATA cis-element reporter, Attagene multiplex mRNA; actives raise or lower the signal. In outline:
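After transfecting HepG2 cells with multiple cis-regulated reporter units, chemicals are dosed for 24 h; isolated RNA undergoes RT-PCR and fluorescent labeling before capillary electrophoresis, with activity expressed against DMSO.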

Chain of Transcription factor E2F1 (Homo sapiens) (Q01094 whole entry, looked up): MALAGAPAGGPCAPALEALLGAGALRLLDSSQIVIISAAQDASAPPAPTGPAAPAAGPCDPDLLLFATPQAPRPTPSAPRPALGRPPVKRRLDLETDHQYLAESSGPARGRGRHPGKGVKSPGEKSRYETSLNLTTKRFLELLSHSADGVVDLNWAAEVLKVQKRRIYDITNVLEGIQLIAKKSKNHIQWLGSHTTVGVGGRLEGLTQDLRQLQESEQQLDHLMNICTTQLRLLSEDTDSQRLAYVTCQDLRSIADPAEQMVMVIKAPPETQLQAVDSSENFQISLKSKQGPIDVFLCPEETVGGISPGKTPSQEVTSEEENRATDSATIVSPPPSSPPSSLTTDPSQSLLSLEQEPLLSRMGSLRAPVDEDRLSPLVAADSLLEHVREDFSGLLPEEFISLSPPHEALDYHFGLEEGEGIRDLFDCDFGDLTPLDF
Chain of Hepatocyte nuclear factor 3-beta (Homo sapiens) (Q9Y261 whole entry, looked up): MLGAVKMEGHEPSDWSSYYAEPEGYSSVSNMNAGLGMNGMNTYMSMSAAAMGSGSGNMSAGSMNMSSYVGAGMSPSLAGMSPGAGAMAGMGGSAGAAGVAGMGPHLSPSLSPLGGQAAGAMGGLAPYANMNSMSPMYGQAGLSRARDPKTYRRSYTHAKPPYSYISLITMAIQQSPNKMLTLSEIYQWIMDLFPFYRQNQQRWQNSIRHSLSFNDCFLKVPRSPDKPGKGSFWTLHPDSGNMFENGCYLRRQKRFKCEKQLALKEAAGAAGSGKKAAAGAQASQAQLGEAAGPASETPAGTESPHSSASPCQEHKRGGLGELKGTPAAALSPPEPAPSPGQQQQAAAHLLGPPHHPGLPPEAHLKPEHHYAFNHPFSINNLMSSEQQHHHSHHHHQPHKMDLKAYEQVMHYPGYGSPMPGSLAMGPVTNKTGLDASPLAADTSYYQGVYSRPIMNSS

Consider `O=C(O)c1c(Cl)ccc2cc(Cl)cnc12`, for which the call in [1], in [2], in [3], in assay [4], in [5] and in assay [6] was inactive. Also, the result in assay [7], in [8], in assay [9] and in assay [10] was inactive.
For `CC1(C)CCC(=Cc2ccc(Cl)cc2)C1(O)Cn1cncn1` (centres undefined), the outcome in [1], in assay [2], in assay [3], in assay [4], in [5] and in assay [6] was inactive. Besides, the result in assay [7], in [8], in [9] and in assay [10] was inactive.
`CCCCOCN(C(=O)CCl)c1c(CC)cccc1CC`: the result in assay [1], in assay [2], in assay [3], in assay [4], in assay [5] and in assay [6] was inactive. The compound was called inactive in assay [7], in [8], in assay [9] and in assay [10].
On to `Clc1cccc(C(Cl)(Cl)Cl)n1`, for which the result in assay [1], in [2], in assay [3], in assay [4], in assay [5] and in [6] was inactive. Also, the compound was called inactive in assay [7], in assay [8], in assay [9] and in assay [10].
On to `CC1(C)CON(Cc2ccccc2Cl)C1=O`, for which the call in [1], in assay [2], in assay [3], in [4], in assay [5] and in assay [7] was inactive. Moreover, the outcome in assay [8], in [9] and in [10] was inactive. The half-maximal activity concentration (AC50) in [6] was 50 µM (active).
Turning to `CCNC(=O)NC(=O)C(C#N)=NOC`, the call in assay [1], in assay [2], in [3], in [4], in [7] and in [8] was inactive. For the same compound, the compound was called inactive in assay [9] and in [10]. In addition, in assay [6], the AC50 was 50 µM (active).
Turning to `CCOC(=O)C(C)OC(=O)c1cc(Oc2ccc(C(F)(F)F)cc2Cl)ccc1[N+](=O)[O-]` (centres undefined), the result in assay [1], in [2], in [3], in assay [4], in assay [5] and in assay [7] was inactive. In addition, the compound was called inactive in assay [8], in assay [9] and in assay [10]. In assay [6], the AC50 is 34.1 µM (active).
Consider `COC(=O)c1c(C(F)F)nc(C(F)(F)F)c(C2=NCCS2)c1CC(C)C`, for which the outcome in assay [1], in assay [3], in [4], in [5], in assay [7] and in [8] was inactive. In addition, the compound was called inactive in [9]. The figures for the AC50 in assay [2], in [6] and in assay [10] were 9.92 µM (active), 13.8 µM (active) and 88.5 µM (active), respectively.
Turning to `Nc1cnn(-c2ccccc2)c(=O)c1Cl`, the result in assay [1], in assay [2], in [3], in assay [4], in [5] and in [6] was inactive. Further, the call in assay [7], in assay [8], in assay [9] and in assay [10] was inactive.
Consider `CC1(C)C(C(=O)OC(C#N)c2cccc(Oc3ccccc3)c2)C1(C)C` (centres undefined), for which the call in assay [1], in assay [2], in assay [3], in assay [4], in assay [5] and in [6] was inactive. The compound was called inactive in assay [7], in assay [8], in assay [9] and in assay [10].
Consider `CN/C(=N\[N+](=O)[O-])NCc1cnc(Cl)s1`, for which the compound was classed as inactive in assay [1], in assay [2], in assay [3], in assay [4], in [5] and in [6]. In addition, the compound was classed as inactive in assay [7], in assay [8], in assay [9] and in assay [10].
Turning to `CCOc1nc(F)cc2nc(S(=O)(=O)Nc3c(Cl)cccc3Cl)nn12`, the outcome in [1], in assay [2], in assay [3], in [4], in assay [5] and in assay [6] was inactive. For the same compound, the outcome in [7], in assay [8], in assay [9] and in assay [10] was inactive.
On to `O=C(Nc1ccccc1-c1ccc(Cl)cc1)c1cccnc1Cl`, for which the outcome in assay [1], in assay [2], in assay [3], in [4], in assay [5] and in assay [6] was inactive. The compound was classed as inactive in assay [7], in assay [8], in assay [9] and in [10].
As to `CCCC(=NOCC)C1=C(O)CC(CC(C)SCC)CC1=O` (centres undefined), the compound was called inactive in [1], in assay [2], in assay [3], in [4], in [5] and in assay [6]. For the same compound, the result in [7], in assay [8], in [9] and in assay [10] was inactive.
Turning to `O=c1n(Cl)c(=O)n(Cl)c(=O)n1Cl`, the result in assay [1], in assay [2], in assay [3], in [4], in assay [5] and in assay [6] was inactive. The compound was called inactive in assay [7], in [8], in [9] and in assay [10].
With `Cc1c(COC(=O)[C@@H]2[C@H](/C=C(\Cl)C(F)(F)F)C2(C)C)cccc1-c1ccccc1`, the call in assay [1], in [2], in assay [3], in assay [4], in [5] and in assay [7] was inactive. For the same compound, the call in assay [8], in assay [9] and in [10] was inactive. Further, in [6], the AC50 is 20.9 µM (active).
As for `CC(C)NC(=O)N1CC(=O)N(c2cc(Cl)cc(Cl)c2)C1=O`, the result in assay [1], in [2], in assay [3], in assay [4], in assay [5] and in assay [7] was inactive. Further, the compound was classed as inactive in assay [8], in assay [9] and in assay [10]. Besides, the AC50 in assay [6] is 20.6 µM (active).
